Screens as filed in PubChem.
DAX1 inh-1 = inhibitors of human orphan nuclear receptor DAX1 (NR0B1) | P51843 | HEK293 Gal4-DAX1 luciferase reporter, luminescence | inhibition, % at 6.75 µM | 0.99% of 340,000 active;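 active = inhibition above the mean over all tested compounds plus 3 SD, cut at about 4.2% in these data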;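 also: 0% = DAX1-transfected cells with DMSO and 100% = empty-vector control cells with DMSO; inhibition shows as a rise in luminescence from relieved DAX1 repression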
Target sequence (P51843 207-470 limits assumed): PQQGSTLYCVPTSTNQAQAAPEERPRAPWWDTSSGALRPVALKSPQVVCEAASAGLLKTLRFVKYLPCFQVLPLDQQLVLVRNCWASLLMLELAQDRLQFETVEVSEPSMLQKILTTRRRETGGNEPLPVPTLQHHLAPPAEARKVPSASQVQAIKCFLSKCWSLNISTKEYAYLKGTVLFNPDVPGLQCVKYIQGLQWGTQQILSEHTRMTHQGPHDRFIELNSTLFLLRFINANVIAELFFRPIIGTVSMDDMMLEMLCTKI
GAA850 FXN act = activators of GAA850 frataxin (FXN) promoter; HEK293 lucGAA850 FXN promoter luciferase reporter, 24 h; percent of 10 µM SAHA response; activation, % at 6 µM; 0.56% of 360,000 active; AID 540364;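 active = activation above the average of all compounds screened plus 3 SD, cutoff fixed separately per campaign, cut at about 7.5% in these data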;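 also: 0% = DMSO wells and 100% = 10 µM SAHA wells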
hgDAF12 agonist = hgDAF-12 agonism, primary luciferase screen | HEK293 GAL4-hgDAF12 UAS-luciferase reporter, agonist luminescence; normalized to butyrate control | activation, % at 6.8 µM | 1.8% of 370,000 active | AID 687014;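 active = activation above a cutoff set at the mean of all screened compounds plus 3 SD, cut at about 10% in these data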;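 also: 0% = DMSO wells and 100% = sodium butyrate wells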
hcDAF12 agonist = H. contortus DAF-12 activation, primary screen; HEK293 hcDAF-12 lit1-tk-luc reporter, luminescence; 0% DMSO, 100% Δ7-dafachronic acid; 1.4% of 370,000 active; activation, % at 6.8 µM; AID 652067;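 active = activation above the mean of all tested compounds plus 3 SD, cut at about 5.5% in these data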;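 also: 100% = response to 3 µM Δ7-dafachronic acid high control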
DAX1 inh-2 = inhibitors of DAX1 repression of SF-1 activated StAR promoter; HEK293T StAR-luciferase reporter, SF-1/DAX-1 repression relief; 1.1% of 370,000 active; inhibition, % at 6.8 µM; AID 652010;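 active = inhibition above the mean over all tested compounds plus 3 SD, cut at about 3.6% in these data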;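 also: 0% = DAX-1 cells with DMSO and 100% = cells lacking DAX-1 with DMSO; higher inhibition means more luminescence from relief of DAX-1 repression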
ssDAF12 agonist = S. stercoralis DAF-12 activation, primary screen; activation, % at 6.8 µM; 1% of 370,000 active; HEK293 ssDAF-12/GRIP1 lit1-tk-luc reporter, luminescence; % of 3 µM dafachronic acid response; AID 652126;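 active = activation above the mean over all tested compounds plus 3 SD, cut at about 0.9% in these data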;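 also: 0% = DMSO-only wells and 100% = 3 µM delta7-dafachronic acid wells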
hgDAF12 ag = hgDAF-12 agonism, confirmation assay; activation, % at 6.8 µM; HEK293 GAL4-hgDAF12 luciferase reporter, agonist mode; percent of butyrate response; 80% of 3,300 active; shares compounds with hgDAF12 agonist;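 active = mean activation over triplicate wells above the hit cutoff derived from the earlier primary screen, cut at about 11% in these data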;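 also: 0% = DMSO low control and 100% = 2 mM sodium butyrate high control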
LXR ag 2 = counter-screen for DAF-12 agonists: agonists of human LXR-beta | shares compounds with hgDAF12 agonist | HEK293 Gal4-LXR luciferase reporter, 24 h | activation, % at 6.8 µM | 3,300 tested, under 10 active | AID 743051;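 active = mean activation of the triplicate above a set limit carried over from the primary screen, none filed active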
Target sequence (P55055 whole entry, looked up, the tested form may be a part): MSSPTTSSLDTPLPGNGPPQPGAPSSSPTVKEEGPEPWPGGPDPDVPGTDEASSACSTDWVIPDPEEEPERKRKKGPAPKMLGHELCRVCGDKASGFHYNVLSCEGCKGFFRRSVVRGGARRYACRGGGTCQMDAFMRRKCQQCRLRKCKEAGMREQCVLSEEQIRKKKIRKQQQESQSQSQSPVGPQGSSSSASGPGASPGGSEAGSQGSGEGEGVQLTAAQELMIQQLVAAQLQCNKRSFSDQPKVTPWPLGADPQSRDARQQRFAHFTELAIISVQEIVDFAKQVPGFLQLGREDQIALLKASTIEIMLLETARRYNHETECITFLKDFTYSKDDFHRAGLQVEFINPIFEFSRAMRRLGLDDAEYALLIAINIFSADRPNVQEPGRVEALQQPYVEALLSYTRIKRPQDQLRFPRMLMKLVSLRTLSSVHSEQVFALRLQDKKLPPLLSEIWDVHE
The depositor's hits bear a star; · = no result given. In the library only some 4.5% were active in any assay of this set; here they are far more common.

SMILES | DAX1 inh-1 | GAA850 FXN act | hgDAF12 agonist | hcDAF12 agonist | DAX1 inh-2 | ssDAF12 agonist | hgDAF12 ag | LXR ag 2
Cc1ccc(NC(=O)c2ccc(CSc3nnc(C)s3)cc2)cc1 | 3.4 | 3.1 | 16.1* | 3.8 | 1.8 | -0.2 | 13.8* | 0.6
CCC1Nc2ccccc2-c2nnc(SC)nc2O1 (configuration not stated) | 0.7 | 1.7 | -3.4 | 2.5 | 0.5 | -0.8 | · | ·
O=C1CCCC2=C1[C@@]1(O[C@H]3C=CC=CN23)C(=O)N(c2ccccc2)c2ccccc21 | · | · | -1.3 | 1.1 | -0.6 | -1.4 | · | ·
COC(=O)c1sc2nc3c(cc2c1N)COC(C)(C)C3 | 1.4 | 3.2 | 16.5* | 2.5 | 4.0* | 0.1 | 16.9* | 0.7
O=C1C(Nc2ccccc2)=C2CCCC=C2N1c1ccccc1 | 2.3 | 3.9 | 13.5* | 5.4 | 4.2* | 0.1 | 2.6 | 0.1
COc1cccc(CO[C@H]2C=C[C@@H](c3ccccc3)O[C@@H]2CO)c1 | · | · | 2.0 | -1.5 | 0.3 | -0.8 | · | ·
O=C(Nc1ccc(C(F)(F)F)cc1)OC1CC2CC1[C@H]1CCCCN1[C@H]2Cc1ccccc1 (some centres not stated) | · | · | 0.1 | -0.6 | -0.9 | 0.9 | · | ·
CCCCC1(CO)C(=O)N(c2ccccc2)N(c2ccccc2)C1=O | 1.1 | 1.2 | -1.6 | -0.1 | -0.2 | -0.5 | · | ·
COc1ccc(Cc2c(-c3ccc(F)cc3)nc3ccc(Br)cn23)c(C)c1 | · | · | 13.6* | 2.4 | 0.2 | 0.4 | 7.6 | 0.4
COc1ccc(C2Nc3ccccc3C(=O)N2Cc2cccnc2)cc1COc1c(C)cccc1C (configuration not stated) | · | · | -1.9 | -2.2 | · | -1.5 | · | ·
CC1(C)CC(=O)c2cc(N=C/C(C(=O)c3ccccc3)=C(\O)c3ccccc3)c(=O)oc2C1 | 5.1* | 2.4 | 14.3* | 1.3 | 0.6 | 0.1 | 7.5 | 0.2
CCOc1ccc2nc(NC(=O)C3CCCO3)sc2c1 (configuration not stated) | 1.5 | 2.1 | 17.5* | 4.5 | 3.0 | 0.4 | 16.1* | 0.7
N/C(=N\OC(=O)c1ccc(Cl)cc1)c1ccc(Cl)cc1 | 1.1 | 0.3 | 0.2 | -1.2 | 0.2 | -1.1 | · | ·
O=C(Nc1ccon1)c1ccc(N2CCCCC2)c([N+](=O)[O-])c1 | 2.0 | 4.6 | 15.3* | 3.0 | 2.1 | 0.2 | 16.9* | 1.0
CCc1nc(N2CCN(C(C)=O)CC2)c2c3c(sc2n1)CC(C(C)(C)C)CC3 (configuration not stated) | 0.2 | 1.1 | -1.8 | -2.0 | -0.3 | -1.2 | · | ·
S=C(NCCc1cccc(Cl)c1)NC1CCCCC1 | 2.4 | 1.6 | 13.9* | 3.6 | 2.8 | -0.3 | 11.1* | 0.4
Cc1c(C(=O)Nc2ccc(Oc3ccccc3)cc2)sc2nc3n(c(=O)c12)CCC3 | -2.8 | -0.4 | -2.6 | -3.1 | -1.5 | -2.0 | · | ·
O=C(NC(=S)Nc1ccc(N2CCOCC2)cc1)c1ccco1 | -0.5 | 5.4 | 16.2* | 3.0 | 2.1 | -1.2 | 10.4 | 0.4
O=C1N2CCc3ccccc3C2CS(=O)(=O)N1CCc1ccccc1 (configuration not stated) | · | · | 8.1 | 1.0 | 1.1 | -0.4 | · | ·
Cc1ccc(C2(C)NC(=O)N(CC(=O)Nc3ccc(-c4nc5ccc(C)cc5s4)cc3)C2=O)cc1 (configuration not stated) | 1.4 | 0.7 | 23.7* | 4.4 | 2.3 | 1.1* | 11.8* | 0.5
CCN1C(=O)[C@H]2[C@H]3CN=C(SCc4ccccc4)N3[C@@](C)(C(=O)OC)[C@H]2C1=O | -0.6 | -0.2 | -0.5 | -2.0 | 0.7 | -0.3 | · | ·
CC(C)C[C@H]1COc2cccc(N3CCCC3)c2S(=O)(=O)N1C | · | · | -2.3 | -2.6 | 0.0 | -1.1 | · | ·
O=C(NN/C(=N/S(=O)(=O)c1ccc(Cl)cc1)c1ccccc1)c1ccc(O)cc1 | 0.0 | 0.9 | 15.6* | -0.6 | 3.2 | -0.3 | 9.4 | 0.5
CCC(=O)Nc1ccc2c(c1)C(=O)c1ccccc1C2=O | 1.5 | 4.7 | 13.4* | 6.4* | 3.8* | 0.8 | 16.2* | 0.8
Cc1ccc2nc(C(C)(C)C)c(Cc3cccc(F)c3)n2c1 | · | · | 16.2* | 3.5 | 3.7* | 2.2* | 5.3 | 0.2
SMILES | DAX1 inh-1 | GAA850 FXN act | hgDAF12 agonist | hcDAF12 agonist | DAX1 inh-2 | ssDAF12 agonist | hgDAF12 ag | LXR ag 2
CCc1ccc2[nH]c(=O)c(C(c3nnnn3Cc3ccc(OC)cc3)N3CCOCC3)cc2c1 (configuration not stated) | 1.8 | 3.1 | -1.1 | -0.1 | 0.6 | -1.0 | · | ·
COC(=O)[C@]1(CNC(=O)NCCc2ccc(OC)c(OC)c2)CC(=O)N(C)[C@@H]1c1ccccc1 | · | · | 4.2 | -1.2 | 1.5 | -1.2 | · | ·
CSc1cccc(NC(=O)/C=C/c2ccco2)c1 | 0.8 | 2.4 | 6.8 | 4.6 | 1.1 | 0.1 | · | ·
CCCCCCc1ccc(NC(=O)[C@@H]2CC=C[C@@H]3CCN(Cc4ccccc4)C(=O)[C@@H]32)cc1 | · | · | 2.0 | -1.6 | · | -1.4 | · | ·
CC(C(=O)NC1CCCc2ccccc21)N1CCN(c2ccc(F)cc2)CC1 (configuration not stated) | -2.2 | 3.3 | -1.4 | 2.6 | -0.8 | -0.4 | · | ·
Cc1ccc(C(=O)NCCc2ccc(F)cc2)s1 | 0.7 | 4.2 | 17.1* | 2.6 | 2.9 | -0.2 | 17.1* | 0.8
Cc1nc(NC(=O)CCc2ccccc2)sc1C | 0.6 | 2.0 | 3.9 | 0.2 | 0.7 | -0.7 | · | ·
CCC[C@H](/C=C/C(=O)OC(C)(C)C)Sc1ccc(N)cc1 | · | · | 1.2 | 0.4 | -0.7 | -1.5 | · | ·
Cc1ccc(-c2nn(-c3ccccc3)cc2C=O)o1 | 0.8 | 3.8 | 13.4* | 3.2 | 3.6 | 0.0 | 10.1 | 0.5
CCCn1cnc2cc(NC(=O)c3cccs3)ccc21 | 1.8 | 3.5 | 13.5* | 3.1 | 1.5 | -0.2 | 10.3 | 0.4
CCN(CC)S(=O)(=O)c1ccc(C)c(C(=O)Oc2cccc(-c3cnc4ccccc4n3)c2)c1 | 0.0 | 0.2 | -0.5 | -0.6 | -0.4 | -1.1 | · | ·
CC1=CC(=C2C(=O)c3ccccc3C2=O)C=C(C)N1Cc1ccco1 | 2.2 | 4.7 | 15.7* | 3.4 | 2.8 | -0.5 | 12.7* | 0.6
CCN(CC)S(=O)(=O)c1cc(C(=O)OCC(=O)Nc2ccc(-c3nc4ccc(C)cc4s3)cc2)ccc1F | 1.4 | 7.0 | 16.2* | 5.4 | 1.6 | 1.2* | 18.9* | 1.1
O=S1(=O)c2c(cccc2N2CCSCC2)Oc2ccccc2CN1Cc1cn(Cc2ccccc2C(F)(F)F)nn1 | · | · | -0.1 | -1.9 | 0.4 | -2.0 | · | ·
COc1cc(CCC(=O)OCC(=O)Nc2cc(S(=O)(=O)N3CCOCC3)ccc2Cl)cc(OC)c1OC | 0.3 | 3.2 | 0.6 | -2.1 | 2.1 | -1.2 | · | ·
O=C(/C=C/c1ccccc1Cl)Nc1cccnc1 | 1.6 | 3.6 | 18.8* | 4.8 | 3.2 | 0.8 | 21.4* | 0.7
O=C1c2ccccc2C(=O)N1OCc1ccc(Cl)cc1 | 2.0 | -0.6 | 2.3 | 0.1 | 0.1 | -0.6 | · | ·
O=Cc1ccc(-c2nc3ccccc3s2)o1 | -1.0 | 5.3 | 13.6* | 6.0* | 1.7 | -0.2 | 10.8* | 0.5
